Reference: PubChem BioAssay (Tox21)
Results filed as inconclusive are left out. Values without a mark were called inactive. Calls of active or inactive are those of the source. Calls come from the whole dose curve; as a rule, active = well fitted cell-killing curve with a large enough effect in the repeat runs; inconclusive = weak or mixed curves, or effect the other way; inactive = flat fitted curve, though single readings scatter.

Test: qHTS RealTime-Glo MT Cell Viability Assay in HEK293 cells - 16 hour (AID 1224872); note: nearly all actives have a fitted effect of over 50% in size; for activity change, negative = cytotoxicity: top concentration of the series differs between compounds
Settings: RealTime-Glo luminescence; series mostly up to 76.8 µM; activity change, negative = cytotoxicity: at the top concentration
Excerpt: National Center for Advancing Translational Sciences [NCATS]
NIH Chemical Genomics Center [NCGC]
U.S. Environmental Protection Agency [EPA]
National Institutes of Environmental Health Sciences [NIEHS]
National Toxicology Program [NTP]
U.S. Food and Drug Administration [FDA]
Measure of cell viability is critical in the cell-base assay. Analysis of cell viability is necessary for the characterization of cell responses to cytotoxic drugs and environmental stress. A RealTime-Glo MT Cell Viability Assay to monitor cell viability in real time of continues cell culture during 40 hours of compound treatment was used to screen Tox21 10K library compounds in Hek293 cells. The RealTime-Glo MT Cell Viability Assay is a nonlytic, homogeneous, bioluminescent method to measure cell viability in real time using a simple, plate-based method. The assay involves adding NanoLuc luciferase and a cell-permeant prosubstrate to cells in culture. Viable cells reduce the proprietary prosubstrate to generate a substrate for NanoLuc luciferase. This substrate diffuses from cells into the surrounding culture medium, where it is rapidly used by the NanoLuc Enzyme to produce a luminescent signal. The signal correlates with the number of viable cells, making the assay well suited for cytotoxicity studies.
Tox21 Assay Protocol Summary:
The mixture of Hek293 cell suspension and reagents were dispensed at 600cells/6 ul/well in 1536-well tissue culture treated black solid bottom plates using a Multidrop dispenser. After the assay plates were incubated at a 37 C/5% CO2 incubator for 5 hours, 23 nL of compounds dissolved in DMSO, positive and negative controls was transferred to the assay plate by a pintool work station. The plates were incubated at 37 C for 40 hours. The luminescence intensity were measured at 0h, 8h, 16h, 24h, 32h and 40h time points using ViewLux plate reader during compound treatment.
% is set by controls: 0 for no effect and ±100 for the full control effect; potency is the fitted concentration of half-maximal effect.

| SMILES | activity change, negative = cytotoxicity | Potency |
| --- | --- | --- |
| CCOc1ccc(NC(=O)OC(C)C)cc1OCC | -14.2% |  |
| COc1ccc(N=Nc2cc(C)c(N=Nc3ccc(S(=O)(=O)O)cc3)cc2OC)cc1 | -17.5% |  |
| C=C(C)C(=O)OC | -14.5% |  |
| CCNC(=O)NCCCOc1cccc(CN2CCCCC2)c1 | -6.02% [at 35.3 µM] |  |
| CC(Cl)COP(=O)(OCC(C)Cl)OCC(C)Cl (stereo not given) | 1.74% |  |
| OCCCCCCCl | -12.6% |  |
| O=c1[nH]c(=O)c2[nH]c(=O)[nH]c2[nH]1 | 9.21% [at 6.97 µM] |  |
| C1CCN2C[C@@H]3C[C@@H](CN4CCCC[C@@H]34)[C@H]2C1 | -0.335% [at 35.3 µM] |  |
| CN=C(NC#N)NCCSCc1csc(N=C(N)N)n1 | 1.37% [at 35.3 µM] |  |
| CC(C)COC(=O)CC(C(=O)OCC(C)C)S(=O)(=O)O (stereo not given) | 10.7% |  |
| CCCCCN(CCCOC)C(=O)C(CCC(=O)O)NC(=O)c1ccc(Cl)c(Cl)c1 (stereo not given) | 5.28% [at 35.3 µM] |  |
| C=C(C)C(=O)OC1CC(C)CC(C)(C)C1 (stereo not given) | 6.75% |  |
| CCC(CO)CO | 13.8% |  |
| NS(=O)(=O)c1cc2c(cc1Cl)NC(CC1CCCC1)NS2(=O)=O (stereo not given) | 1.15% [at 35.3 µM] |  |
| CCCCCCCCOC(C)=O | 15.3% |  |
| O=P(O)(O)OCC(O)CO (stereo not given) | 2.79% [at 35.3 µM] |  |
| Cc1nc(C)nc(N2C[C@@H](C)N(c3ccnc([C@@H](C)O)n3)[C@@H](C)C2)n1 | 5.42% [at 35.3 µM] |  |
| CCOC(=O)CC#N | 0.139% |  |
| C[C@H]1O[C@H](O[C@H]2[C@H](O)[C@@H](O)[C@@H](O[C@H]3[C@H](O)[C@@H](O)[C@H](O)O[C@@H]3CO)O[C@@H]2CO)[C@H](O)[C@@H](O)[C@@H]1N[C@H]1C=C(CO)[C@@H](O)[C@H](O)[C@H]1O | 7.24% [at 35.3 µM] |  |
| O=C1NC2NC(=O)NC2N1 (stereo not given) | 14.9% |  |

| SMILES | activity change, negative = cytotoxicity | Potency |
| --- | --- | --- |
| CC(C)C(=O)c1ccccc1 | -7.22% |  |
| COC(/C=C(\C)CCC=C(C)C)OC | 0.942% |  |
| CN(C)CCCNCCC#N | 11% |  |
| CCC1COC(=O)O1 (stereo not given) | 5.94% |  |
| CCCCOC(=O)[C@@H](C)Oc1ccc(Oc2ccc(C(F)(F)F)cn2)cc1 |  | 31.1 µM (active) |
| NC(=O)NNC(N)=O | 10.4% |  |
| CC(=O)/C=C/c1ccco1 | 14.7% |  |
| NS(=O)(=O)c1ccc(Cl)c(S(N)(=O)=O)c1 | 1.65% [at 35.3 µM] |  |
| O=CO | 2.46% [at 6.97 µM] |  |
| Cc1cc(C)cc([N+](=O)[O-])c1 | -9.61% |  |
| CNC(=O)NC | -0.598% |  |
| CC(=O)c1ccc2c(c1)CCCC2 | -4.73% |  |
| C[C@H](CCC(=O)O)[C@H]1CC[C@H]2[C@@H]3[C@H](O)C[C@@H]4C[C@H](O)CC[C@]4(C)[C@H]3C[C@H](O)[C@]12C | -3.27% [at 35.3 µM] |  |
| Cc1ccc2c(c1)c1c3n2CCNC3CCC1 (stereo not given) | 0.926% [at 35.3 µM] |  |
| FC(F)(F)/C(=N\OCC1OCCO1)c1ccc(Cl)cc1 | -2.65% |  |
| O=C(COCCOCCOCC(=O)Nc1c(I)cc(I)c(C(=O)O)c1I)Nc1c(I)cc(I)c(C(=O)O)c1I | 2.61% [at 35.3 µM] |  |
| CCN(Cc1cccc(S(=O)(=O)O)c1)c1ccccc1 | -4.6% |  |
| C[N+](C)(C)CC(O)CCl (stereo not given) | -5.93% |  |
| CCOC(=O)OCC/C(SC(=O)OCC)=C(\C)N(C=O)Cc1cnc(C)nc1N | 4.23% [at 35.3 µM] |  |
| Cc1nc2ccccc2c(=O)o1 | 7.14% |  |
